From PubChem BioAssay (Tox21)
Records with an inconclusive call do not appear. Activity calls are given as the source filed them. Unless noted, calls come from the whole dose curve; as a rule, active = well fitted curve in the direction sought with a large enough effect in the repeat runs; inconclusive = weak or mixed curves; inactive = no such curve, though single readings can be large; an effect the other way counts as inactive or inconclusive.

Assays:
[1] = qHTS assay to identify small molecule agonists of the hypoxia (HIF-1) signaling pathway - cell viability counter screen (AID 1224844; calls by dose curve; note: nearly all actives have a fitted effect of over 50% in size)
Method in brief: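 Multiplexed with the HRE beta-lactamase assay, this viability read used CellTiter-Glo luminescence (30 min, RT) on HRE-bla ME-180 cells treated 17 hrs with compounds in 0.5% dialyzed FBS medium.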

[2] = qHTS assay to identify small molecule agonists of H2AX (AID 1224845; active = well fitted activation curve with a large enough effect in the signal ratio in the repeat runs, not every such curve was filed as active; the % refers to the signal ratio)
Method in brief: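 Wild-type CHO-K1 cells, plated overnight, exposed 3hr at 37C to 15 concentrations (0.76% DMSO final). Lysed, then HTRF anti-pH2AX (S139) cryptate and anti-H2AX-d2 antibodies, 24 hr room temperature; 665/620 nm emission read.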

[3] = qHTS assay to identify small molecule agonists of the hypoxia (HIF-1) signaling pathway (AID 1224846; active = well fitted activation curve with a large enough effect in the signal ratio in the repeat runs, not every such curve was filed as active; the % refers to the signal ratio)
Method in brief: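 Hypoxia-pathway activation was scored as increased beta-lactamase from an HRE-controlled reporter in ME-180 cells; plated at 2,000 cells per well with 0.5% dialyzed FBS, they were exposed 17 hrs to compounds and then given CCF4-AM.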

[4] = qHTS assay to identify small molecule agonists of H2AX - cell viability counter screen (AID 1224847; calls by dose curve; note: top concentration of the series differs between compounds; nearly all actives have a fitted effect of over 30% in size)
Method in brief: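 Compounds tested at 15 concentrations were incubated 3 hr at 37C with wild-type CHO-K1 cells; cellular ATP-based luminescence (CellTiter-Glo) indicated viability.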

[5] = qHTS assay to identify small molecule antagonists of the estrogen related receptor (ERR) signaling pathway from Tox21 library (AID 1224848); note: nearly all actives have a fitted effect of over 50% in size
Method in brief: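 ERR reporter cell line (from NTP) seeded 2,000 cells/well, rested 6 h at 37 C/5% CO2, then pin-dosed with compounds in DMSO. After 18 h at 37 C, ONE-Glo added; luminescence read after 30 min at room temperature.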

[6] = qHTS assay to identify small molecule agonists of the estrogen related receptor (ERR) signaling pathway from Tox21 library (AID 1224849; calls by dose curve; note: nearly all actives have a fitted effect of over 15% in size); settings: ERR reporter cell line, ONE-Glo luciferase, 18 h; at 92.4 µM (top of the series) unless noted
Method in brief: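 Six hours post-seeding at 37 C/5% CO2, ERR cells receive DMSO-solubilised compounds; after 18 h at 37 C, ONE-Glo reagent is applied and luminescence recorded.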

[7] = qHTS RealTime-Glo MT Cell Viability Assay in HepG2 cells - 24 hour (AID 1224867); note: nearly all actives have a fitted effect of over 50% in size
Method in brief: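 Luminescence read-out: viable HepG2 cells reduce a prosubstrate to a NanoLuc substrate, giving a signal proportional to live cell number. Reads taken at 0, 8, 16, 24, 32 and 40 h of compound exposure at 37 C.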

[8] = qHTS RealTime-Glo MT Cell Viability Assay in HEK293 cells - 32 hour (AID 1224868); note: top concentration of the series differs between compounds; nearly all actives have a fitted effect of over 50% in size
Method in brief: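 Nonlytic real-time viability readout: viable cells convert prosubstrate to NanoLuc substrate, giving luminescence proportional to live cell number. HEK293, 600 cells/well, compound added after 5 h, continuous culture at 37 C.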

[9] = qHTS RealTime-Glo MT Cell Viability Assay in HepG2 cells - 40 hour (AID 1224870); note: nearly all actives have a fitted effect of over 50% in size
Method in brief: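 HepG2 cells (600/well) mixed with RealTime-Glo MT reagent, settled 5 h at 37 C/5% CO2 before compound addition. Nonlytic NanoLuc luminescence from viable-cell prosubstrate reduction read repeatedly during 40 h treatment at 37 C.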

[10] = A CellTox Green Cytotoxicity Assay to monitor cytotoxicity in HEK293 cells - 0 hour (AID 1224869); note: nearly all actives have a fitted effect of over 50% in size
Method in brief: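 Seeding of HEK293 cells together with cytotoxicity dye preceded a 5 h incubation at 37 C/5% CO2. Test compounds in DMSO were then added and fluorescence monitored across 40 h.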
% is set by controls: 0 for no effect and ±100 for the full control effect.

CC(C)c1cc2c(cc1S(=O)(=O)O)[C@@]1(C)CCC[C@@](C)(C(=O)O)[C@@H]1CC2
inactive: Potency [1] | outcome [2] | outcome [3] | Potency [4] | Potency [5] | activity change, positive = activation [6] 5.5% [at 42.5 µM] | Potency [7] | Potency [8] | Potency [9]

O=[N+]([O-])c1ccc(F)cc1F
inactive: Potency [1] | outcome [2] | outcome [3] | Potency [4] | Potency [5] | activity change, positive = activation [6] 3.35% | Potency [7] | Potency [8] | Potency [10] | Potency [9]

N=C(N)c1ccc2cc(OC(=O)c3ccc(N=C(N)N)cc3)ccc2c1
inactive: Potency [1] | outcome [2] | outcome [3] | Potency [4] | Potency [5] | Potency [7] | Potency [8] | Potency [10] | Potency [9]

CN(C)CCCNCCCN(C)C
inactive: Potency [1] | outcome [2] | outcome [3] | Potency [4] | Potency [5] | Potency [8] | Potency [10] | Potency [9]

C=C[Si](OC(=C)C)(OC(=C)C)OC(=C)C
inactive: Potency [1] | outcome [2] | outcome [3] | Potency [4] | Potency [5] | Potency [7] | Potency [8] | Potency [10] | Potency [9]

N[C@H]1CN(c2c(F)cc3c(=O)c(C(=O)O)cn(C4C[C@H]4F)c3c2Cl)CC12CC2 (stereo partly specified)
inactive: Potency [1] | outcome [2] | outcome [3] | Potency [4] | Potency [5] | Potency [7] | Potency [8] | Potency [10] | Potency [9]

CO/N=C(/C(=O)N[C@@H]1C(=O)N2C(C(=O)OCOC(=O)C(C)(C)C)=C(C)CS[C@H]12)c1csc(N)n1
inactive: Potency [1] | outcome [2] | outcome [3] | Potency [4] | Potency [5] | activity change, positive = activation [6] 4.91% [at 42.5 µM] | Potency [8] | Potency [10] | Potency [9]

COC(=O)c1cc(C(=O)OC)cc(S(=O)(=O)O)c1
inactive: Potency [1] | outcome [2] | outcome [3] | Potency [4] | Potency [5] | activity change, positive = activation [6] 0.501% | Potency [8] | Potency [9]

Cc1c(O)cccc1O
inactive: Potency [1] | outcome [2] | outcome [3] | Potency [4] | Potency [5] | activity change, positive = activation [6] 2.02% | Potency [8] | Potency [10] | Potency [9]

NC(=O)Nc1ccccc1
inactive: Potency [1] | outcome [2] | outcome [3] | Potency [4] | Potency [5] | Potency [7] | Potency [8] | Potency [10] | Potency [9]

CN1N=C(C(N)=O)CCC1=O
inactive: Potency [1] | outcome [2] | outcome [3] | Potency [4] | Potency [5] | activity change, positive = activation [6] 0.737% [at 42.5 µM] | Potency [8] | Potency [9]

CO[C@]12C[C@@H](COC(=O)c3cncc(Br)c3)CN(C)[C@@H]1Cc1cn(C)c3cccc2c13
inactive: Potency [1] | outcome [2] | outcome [3] | Potency [4] | Potency [5] | Potency [7] | Potency [8] | Potency [10] | Potency [9]

CC(C)OC(=O)c1ccccc1
inactive: Potency [1] | outcome [2] | outcome [3] | Potency [4] | Potency [5] | Potency [7] | Potency [8] | Potency [10] | Potency [9]

FC1(F)C(F)(F)C(F)(F)C2(F)C(F)(F)C(F)(F)C(F)(F)C(F)(F)C2(F)C1(F)F (stereo unspecified)
inactive: Potency [1] | outcome [2] | outcome [3] | Potency [4] | Potency [5] | Potency [7] | Potency [8] | Potency [10] | Potency [9]

CCc1ccc(O)c(OC)c1
inactive: Potency [1] | outcome [2] | outcome [3] | Potency [4] | Potency [5] | Potency [7] | Potency [8] | Potency [10] | Potency [9]

ClC(Cl)(Br)Br
inactive: Potency [1] | outcome [2] | outcome [3] | Potency [4] | Potency [5] | Potency [7] | Potency [8] | Potency [9]

CC(C)(C)c1nnc(NS(=O)(=O)c2ccccc2)s1
inactive: Potency [1] | outcome [2] | outcome [3] | Potency [4] | activity change, positive = activation [6] -14.8% [at 42.5 µM] | Potency [7] | Potency [8] | Potency [10] | Potency [9]

CCc1cccc2c(CCO)c[nH]c12
inactive: Potency [1] | outcome [2] | outcome [3] | Potency [4] | Potency [5] | Potency [7] | Potency [8] | Potency [10] | Potency [9]

COc1c(N2C[C@@H]3CCCN[C@@H]3C2)c(F)cc2c(=O)c(C(=O)O)cn(C3CC3)c12
inactive: Potency [1] | outcome [2] | outcome [3] | Potency [4] | Potency [5] | Potency [8] | Potency [10] | Potency [9]

CC(=O)OCC(=O)[C@@]1(O)CCC2C3CCC4=CC(=O)CC[C@]4(C)C3[C@@H](O)C[C@@]21C (stereo partly specified)
inactive: Potency [1] | outcome [2] | outcome [3] | Potency [4] | Potency [5] | Potency [7] | Potency [8] | Potency [10] | Potency [9]

CCCCCCCCCCCC
inactive: Potency [1] | outcome [2] | outcome [3] | Potency [4] | Potency [5] | Potency [7] | Potency [8] | Potency [10] | Potency [9]

CC(C)=CCCC(C)CC(=O)O (stereo unspecified)
inactive: Potency [1] | outcome [2] | outcome [3] | Potency [4] | Potency [5] | Potency [7] | Potency [8] | Potency [10] | Potency [9]

CC1(C)CO[C@@H](CC(=O)O)CN1
inactive: Potency [1] | outcome [2] | outcome [3] | Potency [4] | Potency [5] | Potency [7] | Potency [8] | Potency [10] | Potency [9]

CCSC(=O)N(CC(C)C)CC(C)C
inactive: Potency [1] | outcome [2] | outcome [3] | Potency [4] | Potency [5] | Potency [7] | Potency [8] | Potency [9]
